# PAX8 reporter = inhibitors of PAX8-driven TPO luciferase reporter, primary screen, RMG-I cells, single concentration; AID 652154, 2013; inhibition, % at 12.6 µM; SteadyGlo, 24 h; hit rate 1.2% among 360,000;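 active = mean replicate inhibition at least 60% with every replicate also reaching 60%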;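 note: luciferase light reporting Pax8 driven TPO promoter activity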
# TROY NFkB inh = inhibitors of TROY-driven NF-kB signaling, primary screen, Q293 LMP1-TROYcd cells, NF-kB luciferase, uHTS | Q293 LMP1-TROYcd NF-kB luciferase reporter, 4 h | inhibition, % at 10 µM | hit rate 0.98% among 360,000 | AID 1347056, 2019;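 active = compounds whose plate-normalised and pattern-corrected inhibition of the luciferase reporter signal at the single screening dose is 50% or more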
# LGR2 inh = inhibitors of bursicon-induced LGR2 CRE-luciferase signal, primary screen, cell-based, HEK293, CRE-luciferase reporter, bursicon stimulation. inhibition, % at 9.99 µM. Drosophila bursicon receptor LGR2 (rickets). hit rate 0.35% among 380,000. AID 720647, 2013. bursicon-stimulated, 4 h;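 active = drop in luminescence signal, shown as inhibition above about 50% in the replicate tests, limit read from the data, passing the limit was not always enough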;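 note: agonist challenge used bursicon conditioned medium at about half maximal strength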
# TWEAK Fn14 block = inhibitors of TWEAK-Fn14 signaling, primary screen, luciferase reporter cells, uHTS | TWEAK-stimulated Fn14 reporter cells, luciferase luminescence, 8 h | inhibition, % at 10 µM | AID 1159606, 2016 | hit rate 2% among 360,000; in the data active = inhibition above about 50%
# EWS-Fli inh = EWS/Fli-driven NR0B1 reporter inhibitors, primary screen, A673 cells, NR0B1 luciferase, luminescence, MLPCN library. viability-normalised. hit rate 0.67% among 350,000. inhibition, % at 12.6 µM;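 active = mean inhibition of at least 50% after viability correction, with every replicate also passing that limit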;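 note: firefly luciferase signal divided by Alamar Blue viability fluorescence both relative to DMSO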
# Hits are given with their value; - = inactive; ? = inconclusive; . = not tested or not shown. Only some compounds are listed: those with a hit (about 2.8% of all), similar ones and a draw of the others.
SMILES,PAX8 reporter,TROY NFkB inh,LGR2 inh,TWEAK Fn14 block,EWS-Fli inh
CCCc1ccc(-c2ccc(/C=C/C(=O)O)cc2)nc1,-,-,58,94,56
N#CC1=C(N)Oc2c(ccc3cccnc23)C1c1ccccc1 (stereo not given),-,-,-,-,58.8
Cn1cc(/C=N/n2cnc3scc(-c4ccc(Cl)cc4)c3c2=O)c2ccccc21,65,-,.,-,.
c1ccc2sc(-c3ccc4c(c3)OCO4)nc2c1,.,-,.,74,.
O=C(N[C@H]1CC[C@H](CCNC(=O)C2CCOCC2)O[C@@H]1CO)c1ccccn1,-,.,-,.,-
CC(C)NC(=O)N(C)C[C@@H]1OCCCC[C@H](C)Oc2ccc(NC(=O)Nc3ccc4c(c3)OCO4)cc2C(=O)N([C@H](C)CO)C[C@@H]1C,-,.,-,.,-
C[C@H]1CN([C@@H](C)CO)C(=O)c2cc(C#CC3CC3)cnc2O[C@H]1CN(C)C(=O)C1CCCCC1,.,.,-,.,-
COc1cccc(S(=O)(=O)N2CC[C@@H]3[C@@H](CO)Nc4ccc(-c5ccccc5OC)cc4[C@@H]32)c1,80,.,-,.,-
O=C(O)c1cccc(-c2noc(-c3cccc(Cl)c3)n2)c1,-,-,84,-,-
Cc1cccc(-c2ccc([C@H]3[C@@H](CO)N4CCCCN(S(=O)(=O)c5cccc(C)c5)C[C@@H]34)cc2)c1,96,.,-,.,-
CCCc1nnc(SCC(=O)Nc2ccc(OCC)cc2)n1N,.,-,.,99.8,.
Cc1ccc(NC(=O)CN2CCCC2)cc1,-,-,-,-,-
Cc1ccc(S(=O)(=O)N(C)C[C@@H]2OCc3ccccc3-c3ccccc3C(=O)N([C@H](C)CO)C[C@@H]2C)cc1,.,.,-,.,-
COc1ccc(-c2csc3ncnc(NCCCO)c23)cc1,-,-,-,65,-
CC(=O)N1CCN(c2ccc(NC(=O)c3ccc(Br)o3)cc2Cl)CC1,-,-,-,-,-
CC(=O)Nc1ccc2c(c1)C(=O)N(C)[C@H]1CC[C@H](CC(=O)Nc3cccc(Cl)c3)O[C@@H]1CO2,-,.,-,.,-
Cc1ccc(NC(=O)Cn2ncc(Cl)c(Cl)c2=O)cc1S(=O)(=O)N1CCCCC1,90.4,84.3,-,85.8,?
COc1cccc(N2CCN(c3nc(C)c(C)c(=O)[nH]3)CC2)c1,-,-,-,-,-
COc1ccc(NC(=O)Nc2ccc3c(c2)C(=O)N([C@@H](C)CO)C[C@@H](C)[C@@H](CN(C)S(=O)(=O)c2ccccc2)O3)cc1,.,.,-,.,-
Nc1ccc(-c2nc3ccc(C(=O)O)cc3s2)cc1,103,-,102,97,84
CCCN(C)C[C@H]1OCCCC[C@H](C)Oc2ccc(NC(=O)NC3CCCCC3)cc2C(=O)N([C@@H](C)CO)C[C@H]1C,-,.,-,.,-
CN(C)c1ccc(N=Nc2nccs2)cc1,-,-,86,79,-
COc1ccc2c3c([nH]c2c1)[C@@H](CO)N(Cc1ccncc1)CC31CCN(C(=O)Cc2ccncc2)CC1,-,.,-,.,-
CC(=O)N1[C@@H]2c3ccc(-c4cccc(F)c4)c(=O)n3C[C@H]1[C@H](CO)[C@H]2C(=O)NCC1CC1,-,.,-,.,-
Cc1nc(N2CCN(c3ccccc3)CC2)[nH]c(=O)c1CCC(C)C,-,-,-,60,-
SMILES,PAX8 reporter,TROY NFkB inh,LGR2 inh,TWEAK Fn14 block,EWS-Fli inh
Cc1ccccc1-c1ccc(C2[C@@H]3CN(C(=O)C4CCCC4)C[C@H]2N3)cc1 (stereo not given in full),.,.,-,.,-
O=C1CCCCC1Sc1nnc(-c2ccc3c(c2)OCO3)o1 (stereo not given),-,87,.,104,-
Cc1ccc(S/C=C\C(=O)c2ccccc2)cc1,.,53,-,88,-
Clc1ccc(C2=Nn3c(nnc3-c3n[nH]c4c3CCC4)SC2)cc1,.,-,.,55,.
Cc1occc1-c1nc(-c2ccncc2)no1,.,-,.,-,.
O=C(NCCC1=CCCCC1)C1CCC(=O)N(Cc2ccc(Cl)cc2)C1 (stereo not given),-,-,-,-,-
CC(C)(C)OC(=O)CNC(=O)c1[nH]cnc1C(=O)NCC(=O)OCc1ccccc1,-,-,-,-,-
Cc1cccc(NC(=S)NNc2ncc(C(F)(F)F)cc2Cl)c1,-,-,-,-,.
CC(C)N(c1ccccc1)c1ccc(NC(=O)CCl)cc1,-,-,-,62,-
COc1cccc(-c2cc(C(=O)Nc3cccnc3)no2)c1,-,-,.,69,.
C#CCOCCOCCOCCNc1nc(N2CCN(C(=O)CCCCCCCCCCNC(=O)Cn3cc(C[C@@H](C)O)nn3)CC2)nc(N2CCN(C(=O)CCCCCCCCCCNC(=O)[C@@H]([C@H](C)O)n3cc(C)nn3)CC2)n1,.,-,.,84,.
Cc1ccccc1CN1[C@@H](CC(C)C)COc2cc(Br)ccc2S1(=O)=O,-,.,-,.,-
C[C@@H]1CN([C@@H](C)CO)C(=O)Cc2cc(NC(=O)Nc3ccc4c(c3)OCO4)ccc2O[C@H]1CN(C)CC1CCCCC1,82.5,.,-,.,-
O=C(Nc1ccc(F)cc1)N1C[C@@H]2[C@H](c3ccccc31)[C@H](CO)N2C(=O)c1ccccc1F,-,.,-,.,-
CCC(C)(C)C1CCc2[nH]nc(C(=O)N/N=C(\C)c3ccco3)c2C1 (stereo not given),-,68.4,-,-,-
O=S(=O)(O)c1ccc(O)c2cc(Nc3ccccc3)ccc12,-,-,.,79.3,-
COc1cccc(/C=N/NC(=O)c2cc(-c3ccccn3)nc3ccccc23)c1O,68.3,-,-,-,-
CCS(=O)(=O)c1ncc(Cl)c(C(=O)Nc2ccc(S(=O)(=O)N3CCC(C)CC3)cc2)n1,99.8,85.0,-,95.4,.
Cc1ccc(C(=O)Nc2c3c(nn2C(C)(C)C)CS(=O)(=O)C3)cc1[N+](=O)[O-],-,-,-,-,-
CN1C(=O)c2cc(NC(=O)c3ccc4c(c3)OCO4)ccc2OC[C@@H]2O[C@H](CC(=O)O)CC[C@@H]21,-,.,-,.,-
COC(=O)c1ccc2nc(-c3ccc4c(c3)OCO4)cn2c1,-,-,82.9,89.0,-
COc1ccc(-c2csc3ncnc(Nc4ccc(O)cc4)c23)cc1,-,-,-,-,-
O=C(NCC[C@H]1CC[C@@H](NC(=O)Nc2cc(F)ccc2F)[C@H](CO)O1)Nc1ccc(F)cc1,.,.,-,.,-
O=C1NC(=Nc2ccccc2Cl)S/C1=C\c1cccc([N+](=O)[O-])c1O,-,-,-,-,-
Cn1c(=O)oc2cc(S(=O)(=O)Nc3ccc4c(c3)OCCO4)ccc21,.,-,.,65,.

# High-throughput results: PubChem BioAssay, several laboratories
